# Paper PMC7862700, “An all-to-all approach to the identification of sequence-specific readers for epigenetic DNA modifications on cytosine”
# What was measured:
# Experiment in all cases: DAPPL (digital affinity profiling via proximity ligation, sequencing); 10 mM Tris-HCl pH 7.5, 50 mM NaCl, 1 mM DTT, 4% glycerol, room temperature, 30 min; GST-TFs on glutathione beads, 16-mer random dsDNA library, 0.1% formaldehyde crosslink after washing; high values mean tight binding
# [1] = molecular target: T1, FEV (Homo sapiens, UniProt Q99581 1-238); settings: protein: recombinant; tags: N-terminal GST; dsDNA, one strand shown
# T1 sequence: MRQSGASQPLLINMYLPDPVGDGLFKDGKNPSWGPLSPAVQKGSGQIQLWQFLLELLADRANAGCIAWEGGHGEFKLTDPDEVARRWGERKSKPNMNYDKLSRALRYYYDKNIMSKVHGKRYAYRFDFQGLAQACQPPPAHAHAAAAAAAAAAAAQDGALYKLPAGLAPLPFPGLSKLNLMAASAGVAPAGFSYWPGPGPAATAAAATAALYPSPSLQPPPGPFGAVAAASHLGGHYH
# Summary of the method: (§1)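 Binding signal is given per hexamer as its read frequency for a factor divided by its frequency in the tag-only sample. GST-fused human transcription factors were expressed in yeast, captured on glutathione beads, barcoded with DNA and pooled with that sample, then incubated with 200 nmole of a 16-mer random double-stranded DNA library in Tris/NaCl/DTT/glycerol buffer for 30 min at room temperature. The pools were then washed, crosslinked, proximity-ligated, amplified by PCR and sequenced on an Illumina NextSeq500.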
# [2] = molecular target: ETV5 (Homo sapiens, UniProt P41161 1-510); settings: protein: recombinant; tags: N-terminal GST; dsDNA, one strand shown
# Sequence of ETV5 (P41161 whole entry): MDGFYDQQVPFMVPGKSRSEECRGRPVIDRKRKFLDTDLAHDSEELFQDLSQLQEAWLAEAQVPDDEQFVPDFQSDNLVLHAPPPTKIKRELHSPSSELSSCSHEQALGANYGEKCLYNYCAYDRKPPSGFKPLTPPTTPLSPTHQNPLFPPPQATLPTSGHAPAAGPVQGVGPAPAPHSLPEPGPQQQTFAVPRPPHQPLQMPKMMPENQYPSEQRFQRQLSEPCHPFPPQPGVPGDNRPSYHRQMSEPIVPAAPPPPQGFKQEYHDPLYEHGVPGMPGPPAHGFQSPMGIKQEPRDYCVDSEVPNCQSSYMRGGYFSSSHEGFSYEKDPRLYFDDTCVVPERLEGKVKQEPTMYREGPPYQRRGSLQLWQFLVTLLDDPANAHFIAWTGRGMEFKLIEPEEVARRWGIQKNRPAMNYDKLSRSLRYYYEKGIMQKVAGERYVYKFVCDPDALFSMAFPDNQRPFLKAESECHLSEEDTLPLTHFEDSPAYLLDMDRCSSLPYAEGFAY
# Summary of the method: as §1
# [3] = molecular target: HSF1 (Homo sapiens, UniProt Q00613 1-529); settings: protein: recombinant; tags: N-terminal GST; chain copies: 3; dsDNA, one strand shown
# Sequence of HSF1 (Q00613 whole entry): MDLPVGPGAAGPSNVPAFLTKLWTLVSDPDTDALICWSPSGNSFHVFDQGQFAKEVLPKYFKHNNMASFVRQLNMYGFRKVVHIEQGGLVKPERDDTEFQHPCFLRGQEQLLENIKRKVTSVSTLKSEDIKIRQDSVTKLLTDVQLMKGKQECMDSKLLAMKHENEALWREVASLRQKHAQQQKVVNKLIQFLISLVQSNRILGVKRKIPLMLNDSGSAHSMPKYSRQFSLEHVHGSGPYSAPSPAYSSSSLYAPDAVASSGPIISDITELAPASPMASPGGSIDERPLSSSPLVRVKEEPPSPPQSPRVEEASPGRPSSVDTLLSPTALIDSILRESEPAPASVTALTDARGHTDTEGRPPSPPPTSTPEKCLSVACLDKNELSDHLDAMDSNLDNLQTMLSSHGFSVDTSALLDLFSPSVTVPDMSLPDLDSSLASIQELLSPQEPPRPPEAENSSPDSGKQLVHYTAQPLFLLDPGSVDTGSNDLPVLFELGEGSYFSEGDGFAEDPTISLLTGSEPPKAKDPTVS
# Summary of the method: as §1
# [4] = molecular target: T2, SPIC (Homo sapiens, UniProt Q8N5J4 1-248); settings: protein: recombinant; tags: N-terminal GST; dsDNA, one strand shown
# T2 sequence: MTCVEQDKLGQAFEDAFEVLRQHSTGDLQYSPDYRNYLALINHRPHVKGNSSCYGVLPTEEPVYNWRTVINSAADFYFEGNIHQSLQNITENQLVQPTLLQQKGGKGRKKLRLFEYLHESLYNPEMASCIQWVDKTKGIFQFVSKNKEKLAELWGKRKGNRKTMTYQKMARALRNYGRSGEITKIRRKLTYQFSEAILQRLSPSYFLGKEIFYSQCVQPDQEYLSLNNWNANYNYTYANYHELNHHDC
# Summary of the method: as §1
# [5] = molecular target: ELF4 (Homo sapiens, UniProt Q99607 1-663); settings: protein: recombinant; tags: N-terminal GST; dsDNA, one strand shown
# Sequence of ELF4 (Q99607 whole entry): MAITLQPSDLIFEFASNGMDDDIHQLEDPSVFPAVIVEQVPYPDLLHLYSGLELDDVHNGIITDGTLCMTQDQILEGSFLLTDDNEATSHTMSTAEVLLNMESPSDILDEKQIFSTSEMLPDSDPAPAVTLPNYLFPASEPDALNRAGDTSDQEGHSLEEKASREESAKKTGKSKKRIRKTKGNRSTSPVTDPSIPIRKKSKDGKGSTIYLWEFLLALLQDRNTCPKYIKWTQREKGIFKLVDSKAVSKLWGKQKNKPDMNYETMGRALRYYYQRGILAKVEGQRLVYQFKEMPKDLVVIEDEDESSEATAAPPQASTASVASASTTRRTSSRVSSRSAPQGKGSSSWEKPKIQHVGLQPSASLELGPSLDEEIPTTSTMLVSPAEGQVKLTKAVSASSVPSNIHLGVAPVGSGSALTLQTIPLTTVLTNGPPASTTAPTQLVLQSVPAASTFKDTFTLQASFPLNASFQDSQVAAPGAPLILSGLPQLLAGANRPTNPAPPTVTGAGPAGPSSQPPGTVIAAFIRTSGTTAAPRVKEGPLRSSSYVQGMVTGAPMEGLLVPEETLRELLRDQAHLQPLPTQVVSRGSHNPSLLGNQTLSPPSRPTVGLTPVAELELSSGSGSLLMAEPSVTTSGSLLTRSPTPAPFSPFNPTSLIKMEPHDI
# Summary of the method: as §1
# [6] = molecular target: T3, ELK4 (Homo sapiens, UniProt P28324-2 1-405); settings: protein: recombinant; tags: N-terminal GST; dsDNA, one strand shown
# T3 sequence: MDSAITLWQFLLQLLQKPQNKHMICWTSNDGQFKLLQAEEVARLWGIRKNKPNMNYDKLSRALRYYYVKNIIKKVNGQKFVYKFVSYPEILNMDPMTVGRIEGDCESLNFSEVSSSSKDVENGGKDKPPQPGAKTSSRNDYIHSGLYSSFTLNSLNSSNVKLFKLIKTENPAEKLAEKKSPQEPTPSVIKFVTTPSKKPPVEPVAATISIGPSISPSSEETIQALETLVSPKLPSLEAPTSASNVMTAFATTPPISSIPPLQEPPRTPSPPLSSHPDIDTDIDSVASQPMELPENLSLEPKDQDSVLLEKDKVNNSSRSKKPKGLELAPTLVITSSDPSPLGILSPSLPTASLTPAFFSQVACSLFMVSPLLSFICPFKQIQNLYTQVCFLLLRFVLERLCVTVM
# Summary of the method: as §1
# [7] = molecular target: T4, ETV2 (Homo sapiens, UniProt O00321 1-342); settings: protein: recombinant; tags: N-terminal GST; dsDNA, one strand shown
# T4 sequence: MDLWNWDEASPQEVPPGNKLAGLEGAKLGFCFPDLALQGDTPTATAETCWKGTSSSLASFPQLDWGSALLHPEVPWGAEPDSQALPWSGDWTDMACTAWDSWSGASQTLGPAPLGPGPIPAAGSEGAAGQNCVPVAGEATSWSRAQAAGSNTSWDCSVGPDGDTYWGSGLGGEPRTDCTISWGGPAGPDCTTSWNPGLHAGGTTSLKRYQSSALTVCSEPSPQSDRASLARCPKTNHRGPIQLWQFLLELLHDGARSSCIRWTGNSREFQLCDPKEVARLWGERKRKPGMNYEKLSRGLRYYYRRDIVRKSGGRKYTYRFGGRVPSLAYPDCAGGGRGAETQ
# Summary of the method: as §1
# [8] = molecular target: T5, ELF3 (Homo sapiens, UniProt P78545 1-371); settings: protein: recombinant; tags: N-terminal GST; dsDNA, one strand shown
# T5 sequence: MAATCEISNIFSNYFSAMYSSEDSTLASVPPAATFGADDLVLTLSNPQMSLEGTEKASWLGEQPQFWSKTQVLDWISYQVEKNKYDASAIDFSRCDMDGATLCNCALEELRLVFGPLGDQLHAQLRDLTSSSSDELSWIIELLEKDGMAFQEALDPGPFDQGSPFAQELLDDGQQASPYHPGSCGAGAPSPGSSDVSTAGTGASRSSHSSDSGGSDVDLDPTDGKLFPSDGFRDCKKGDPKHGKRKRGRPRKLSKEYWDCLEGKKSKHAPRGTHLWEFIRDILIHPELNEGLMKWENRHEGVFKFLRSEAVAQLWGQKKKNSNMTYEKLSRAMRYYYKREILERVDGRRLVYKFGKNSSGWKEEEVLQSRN
# Summary of the method: as §1
# [9] = molecular target: CRX (Homo sapiens, UniProt O43186 1-299); settings: protein: recombinant; tags: N-terminal GST; dsDNA, one strand shown
# Sequence of CRX (O43186 whole entry): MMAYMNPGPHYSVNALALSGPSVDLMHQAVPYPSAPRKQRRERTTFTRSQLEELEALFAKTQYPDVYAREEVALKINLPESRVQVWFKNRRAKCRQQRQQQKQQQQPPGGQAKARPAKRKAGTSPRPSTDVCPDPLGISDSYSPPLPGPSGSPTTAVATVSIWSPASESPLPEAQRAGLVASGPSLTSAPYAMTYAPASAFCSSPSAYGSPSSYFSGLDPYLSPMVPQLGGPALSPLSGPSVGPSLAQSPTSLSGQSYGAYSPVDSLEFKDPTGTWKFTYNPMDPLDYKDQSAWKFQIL
# Summary of the method: as §1
# [10] = molecular target: ETV1 (Homo sapiens, UniProt P50549 1-477); settings: protein: recombinant; tags: N-terminal GST; dsDNA, one strand shown
# Sequence of ETV1 (P50549 whole entry): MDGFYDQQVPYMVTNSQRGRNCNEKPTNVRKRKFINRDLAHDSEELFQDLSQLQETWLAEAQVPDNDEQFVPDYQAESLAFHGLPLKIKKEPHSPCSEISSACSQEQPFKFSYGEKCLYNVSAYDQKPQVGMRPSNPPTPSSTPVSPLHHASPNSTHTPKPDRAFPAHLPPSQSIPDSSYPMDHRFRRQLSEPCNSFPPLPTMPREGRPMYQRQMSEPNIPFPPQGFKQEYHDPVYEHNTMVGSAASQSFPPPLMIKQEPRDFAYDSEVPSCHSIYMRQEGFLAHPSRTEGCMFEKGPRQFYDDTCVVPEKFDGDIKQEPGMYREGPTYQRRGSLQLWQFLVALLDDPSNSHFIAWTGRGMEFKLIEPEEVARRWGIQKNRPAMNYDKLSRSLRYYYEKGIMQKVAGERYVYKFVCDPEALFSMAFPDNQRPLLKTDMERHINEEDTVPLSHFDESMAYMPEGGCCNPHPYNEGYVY
# Summary of the method: as §1
# [11] = molecular target: T6, ERF (Homo sapiens, UniProt P50548 1-548); settings: protein: recombinant; tags: N-terminal GST; dsDNA, one strand shown
# T6 sequence: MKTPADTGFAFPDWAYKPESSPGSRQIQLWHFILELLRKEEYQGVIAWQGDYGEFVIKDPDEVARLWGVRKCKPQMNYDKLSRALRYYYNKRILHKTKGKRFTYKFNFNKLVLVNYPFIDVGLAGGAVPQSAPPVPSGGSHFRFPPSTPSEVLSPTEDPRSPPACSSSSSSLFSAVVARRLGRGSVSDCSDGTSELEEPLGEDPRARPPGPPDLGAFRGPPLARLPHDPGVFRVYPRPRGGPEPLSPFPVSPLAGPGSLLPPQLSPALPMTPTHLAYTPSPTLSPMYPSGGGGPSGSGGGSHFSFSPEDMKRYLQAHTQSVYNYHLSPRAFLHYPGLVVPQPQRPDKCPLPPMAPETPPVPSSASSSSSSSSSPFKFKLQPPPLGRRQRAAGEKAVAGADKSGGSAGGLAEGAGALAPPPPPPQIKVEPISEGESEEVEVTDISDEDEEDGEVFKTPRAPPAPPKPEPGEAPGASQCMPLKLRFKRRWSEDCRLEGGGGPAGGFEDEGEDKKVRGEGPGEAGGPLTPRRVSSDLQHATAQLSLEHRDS
# Summary of the method: as §1
# [12] = molecular target: T7, ETV3L (Homo sapiens, UniProt Q6ZN32 1-361); settings: protein: recombinant; tags: N-terminal GST; dsDNA, one strand shown
# T7 sequence: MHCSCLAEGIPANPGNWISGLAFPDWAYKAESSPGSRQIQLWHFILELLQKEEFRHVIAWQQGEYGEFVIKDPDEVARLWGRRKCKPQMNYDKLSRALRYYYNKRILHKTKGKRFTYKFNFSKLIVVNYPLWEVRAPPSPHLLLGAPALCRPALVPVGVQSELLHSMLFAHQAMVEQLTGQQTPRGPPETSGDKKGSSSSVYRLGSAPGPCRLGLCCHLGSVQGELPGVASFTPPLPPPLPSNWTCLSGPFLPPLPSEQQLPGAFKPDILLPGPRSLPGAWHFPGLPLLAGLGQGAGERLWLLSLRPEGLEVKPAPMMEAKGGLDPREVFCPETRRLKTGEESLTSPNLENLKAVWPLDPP
# Summary of the method: as §1
# [13] = molecular target: T8, ETS2 (Homo sapiens, UniProt P15036 1-469); settings: protein: recombinant; tags: N-terminal GST; dsDNA, one strand shown
# T8 sequence: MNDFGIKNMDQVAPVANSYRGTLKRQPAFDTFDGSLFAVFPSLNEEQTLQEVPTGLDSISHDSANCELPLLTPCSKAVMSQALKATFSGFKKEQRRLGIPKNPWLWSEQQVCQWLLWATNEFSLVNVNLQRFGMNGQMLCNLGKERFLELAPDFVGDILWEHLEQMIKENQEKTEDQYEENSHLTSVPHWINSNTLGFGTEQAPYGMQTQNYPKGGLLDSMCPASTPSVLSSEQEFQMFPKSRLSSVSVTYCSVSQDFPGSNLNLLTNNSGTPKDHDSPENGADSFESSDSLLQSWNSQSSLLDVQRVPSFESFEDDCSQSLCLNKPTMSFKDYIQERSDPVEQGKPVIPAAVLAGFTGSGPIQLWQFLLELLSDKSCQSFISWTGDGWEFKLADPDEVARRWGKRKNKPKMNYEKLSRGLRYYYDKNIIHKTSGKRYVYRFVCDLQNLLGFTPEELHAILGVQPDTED
# Summary of the method: as §1
# [14] = molecular target: T9, SPDEF (Homo sapiens, UniProt O95238 1-335); settings: protein: recombinant; tags: N-terminal GST; dsDNA, one strand shown
# T9 sequence: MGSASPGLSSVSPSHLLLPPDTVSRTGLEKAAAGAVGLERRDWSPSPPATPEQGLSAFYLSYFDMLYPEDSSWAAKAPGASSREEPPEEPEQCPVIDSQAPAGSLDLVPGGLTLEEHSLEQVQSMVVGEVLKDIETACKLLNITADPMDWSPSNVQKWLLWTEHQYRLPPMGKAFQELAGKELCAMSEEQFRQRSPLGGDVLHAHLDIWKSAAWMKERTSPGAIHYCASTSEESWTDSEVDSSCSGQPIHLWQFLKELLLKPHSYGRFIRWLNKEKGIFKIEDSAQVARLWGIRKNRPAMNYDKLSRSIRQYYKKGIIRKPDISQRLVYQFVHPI
# Summary of the method: as §1
# [15] = molecular target: T10, ETV7 (Homo sapiens, UniProt Q9Y603 1-341); settings: protein: recombinant; tags: N-terminal GST; dsDNA, one strand shown
# T10 sequence: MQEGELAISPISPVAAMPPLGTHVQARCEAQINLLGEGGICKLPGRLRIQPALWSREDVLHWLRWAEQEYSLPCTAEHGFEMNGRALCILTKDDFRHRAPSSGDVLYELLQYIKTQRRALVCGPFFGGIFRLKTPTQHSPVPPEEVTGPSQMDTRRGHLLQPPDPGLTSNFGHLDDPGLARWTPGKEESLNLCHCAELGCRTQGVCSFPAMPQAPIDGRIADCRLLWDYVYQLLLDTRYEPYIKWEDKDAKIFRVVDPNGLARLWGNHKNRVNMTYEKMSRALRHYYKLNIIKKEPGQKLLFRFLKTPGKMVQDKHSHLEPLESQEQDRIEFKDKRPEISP
# Summary of the method: as §1
# [16] = molecular target: T11, ELF5 (Homo sapiens, UniProt Q9UKW6-2 1-255); settings: protein: recombinant; tags: N-terminal GST; dsDNA, one strand shown
# T11 sequence: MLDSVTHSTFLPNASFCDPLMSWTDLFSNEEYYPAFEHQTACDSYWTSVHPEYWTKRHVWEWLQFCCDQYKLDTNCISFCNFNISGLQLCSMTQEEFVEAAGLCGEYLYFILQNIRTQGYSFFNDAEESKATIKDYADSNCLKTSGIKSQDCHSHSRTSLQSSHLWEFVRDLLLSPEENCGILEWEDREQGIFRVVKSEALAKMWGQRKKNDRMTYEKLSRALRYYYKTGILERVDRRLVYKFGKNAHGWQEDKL
# Summary of the method: as §1
# [17] = molecular target: T12, ETV3 (Homo sapiens, UniProt P41162-2 1-143); settings: protein: recombinant; tags: N-terminal GST; dsDNA, one strand shown
# T12 sequence: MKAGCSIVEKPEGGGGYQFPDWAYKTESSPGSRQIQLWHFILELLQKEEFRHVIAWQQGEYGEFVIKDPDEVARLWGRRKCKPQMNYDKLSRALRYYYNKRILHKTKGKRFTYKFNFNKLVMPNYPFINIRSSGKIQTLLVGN
# Summary of the method: as §1
# [18] = molecular target: ETV6 (Homo sapiens, UniProt P41212 1-452); settings: protein: recombinant; tags: N-terminal GST; dsDNA, one strand shown
# Sequence of ETV6 (P41212 whole entry): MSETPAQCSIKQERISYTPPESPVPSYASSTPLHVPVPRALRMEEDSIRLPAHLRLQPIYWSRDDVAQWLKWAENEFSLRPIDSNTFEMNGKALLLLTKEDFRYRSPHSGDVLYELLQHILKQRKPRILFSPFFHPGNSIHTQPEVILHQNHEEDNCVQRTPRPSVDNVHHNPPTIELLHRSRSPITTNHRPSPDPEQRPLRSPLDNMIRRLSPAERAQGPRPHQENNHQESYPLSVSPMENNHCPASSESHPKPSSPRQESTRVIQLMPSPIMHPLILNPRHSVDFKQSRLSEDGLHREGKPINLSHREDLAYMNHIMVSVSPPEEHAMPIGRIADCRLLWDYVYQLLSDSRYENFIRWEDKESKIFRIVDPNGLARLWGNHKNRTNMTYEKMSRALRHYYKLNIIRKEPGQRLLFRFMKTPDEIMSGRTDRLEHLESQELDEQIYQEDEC
# Summary of the method: as §1
sequence,measurement,setting,value
TCCGAA,binding signal,[1],"1.24 fold enrichment (6-mer frequency, TF over GST control)"
same,binding signal,[2],"1.31 fold enrichment (6-mer frequency, TF over GST control)"
same,binding signal,[3],"1.48 fold enrichment (6-mer frequency, TF over GST control)"
same,binding signal,[4],"1.43 fold enrichment (6-mer frequency, TF over GST control)"
same,binding signal,[5],"1.21 fold enrichment (6-mer frequency, TF over GST control)"
same,binding signal,[6],"1.23 fold enrichment (6-mer frequency, TF over GST control)"
same,binding signal,[7],"1.46 fold enrichment (6-mer frequency, TF over GST control)"
same,binding signal,[8],"1.1 fold enrichment (6-mer frequency, TF over GST control)"
same,binding signal,[9],"1.28 fold enrichment (6-mer frequency, TF over GST control)"
same,binding signal,[10],"1.19 fold enrichment (6-mer frequency, TF over GST control)"
same,binding signal,[11],"1.36 fold enrichment (6-mer frequency, TF over GST control)"
same,binding signal,[12],"1.32 fold enrichment (6-mer frequency, TF over GST control)"
same,binding signal,[13],"1.23 fold enrichment (6-mer frequency, TF over GST control)"
same,binding signal,[14],"1.29 fold enrichment (6-mer frequency, TF over GST control)"
same,binding signal,[15],"1.25 fold enrichment (6-mer frequency, TF over GST control)"
same,binding signal,[16],"1.25 fold enrichment (6-mer frequency, TF over GST control)"
same,binding signal,[17],"1.15 fold enrichment (6-mer frequency, TF over GST control)"
same,binding signal,[18],"1.37 fold enrichment (6-mer frequency, TF over GST control)"
